Only some compounds are listed: those with a hit (about 4.3% of all), similar ones and a draw of the others.
UBC13 inh – UBC13 polyubiquitin chain formation inhibitors, primary screen, biochemical, TR-FRET, uHTS. Ubiquitin-conjugating enzyme E2 N (Homo sapiens), P61088. inhibition, % at 20 µM. 330,000 compounds, 0.47% hits; in the data active = inhibition above about 45%, passing the limit was not always enough; inconclusive = no clear call, values can overlap the other calls
Target sequence (P61088 whole entry, looked up): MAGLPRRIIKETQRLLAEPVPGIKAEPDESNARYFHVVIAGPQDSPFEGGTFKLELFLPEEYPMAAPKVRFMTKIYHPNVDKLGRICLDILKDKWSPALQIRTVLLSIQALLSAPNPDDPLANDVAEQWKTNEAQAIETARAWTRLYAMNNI
dFosB act-1 – activators of delta FosB homodimer, primary screen, biochemical, fluorescence polarization, TAMRA-CDK5 oligo, single point; 340,000 compounds, 0.99% hits; Protein FosB (Mus musculus), P13346; AID 493131, 2011; activation, % at 25 µM; purified delta FosB; percent of positive-control signal above neutral wells;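 active = mean activation above about 17%, with every replicate also reaching it, limit read from the data, passing the limit was not always enough; inconclusive = only one of the two conditions met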
Target sequence (P13346 whole entry, looked up): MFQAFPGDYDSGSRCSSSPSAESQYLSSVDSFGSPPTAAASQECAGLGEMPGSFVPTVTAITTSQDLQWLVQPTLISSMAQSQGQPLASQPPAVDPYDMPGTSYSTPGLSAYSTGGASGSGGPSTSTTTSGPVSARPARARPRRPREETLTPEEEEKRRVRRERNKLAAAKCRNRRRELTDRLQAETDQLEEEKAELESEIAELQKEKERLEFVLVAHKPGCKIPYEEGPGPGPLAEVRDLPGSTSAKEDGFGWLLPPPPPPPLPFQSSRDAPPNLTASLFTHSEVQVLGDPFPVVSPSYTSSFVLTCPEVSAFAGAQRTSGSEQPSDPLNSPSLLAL
Yeast superoxide – reduction of superoxide in aged yeast, primary screen, HTS. S. cerevisiae aged cells, superoxide DHE fluorescence; stronger effect = lower value. superoxide response (% of plate mean), % at 10 µM. 330,000 compounds, 0.18% hits;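 active = superoxide response under a set limit, about three screen SD below normal, cut at about 65% in these data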;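 also: yeast aged for seven days with compound at 30 °C before DHE staining; 100% = average MFI of all compound-treated wells on the plate with controls excluded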
GRIN3A LBD mod – binders of NR3A ligand-binding domain, primary screen, biophysical, differential scanning fluorimetry, uHTS; Tm shift relative to glycine control, % at 25 µM; NR3A LBD differential scanning fluorimetry, Tm shift; 0% = protein alone, 100% = glycine-bound protein; 340,000 compounds, 2.5% hits; AID 1259313, 2017; Glutamate receptor ionotropic, NMDA 3A (GRIN3A) ligand-binding domain;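 active = melting temperature shift of at least 10% of the positive control shift, at one fixed dose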
NALP1 yeast inh – NALP1 inflammasome inhibitors in reconstituted yeast, colorimetric, S. cerevisiae, triplicate retest. S. cerevisiae NALP1/ASC/caspase-1 growth, X-gal OD620, 72 h. inhibition, % at 10 µM. 280,000 compounds, 0.61% hits; in the data active = inhibition mostly above about 24%, no sharp cut-off; inactive = mostly below about 32%
dFosB act-2 – activators of mouse delta FosB DNA binding, confirmation, biochemical, fluorescence polarization, TAMRA-CDK5 oligo, cherry-picked samples; shares compounds with dFosB act-1; purified delta FosB; normalised: neutral wells 0, positive control 100; activation, % at 24.9 µM; 2,400 tested, under 10 active; AID 588690, 2011;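 active = highest replicate activation at or above 34% and every replicate reaching that threshold; inconclusive = meets only one of the two criteria; inactive = meets neither criterion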;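 also: higher polarization means more probe DNA bound by delta FosB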
The depositor's hits bear a star; ? = inconclusive; . = no result given.

SMILES | UBC13 inh | dFosB act-1 | Yeast superoxide | GRIN3A LBD mod | NALP1 yeast inh | dFosB act-2
COc1ccc(CN2CCN(S(=O)(=O)c3ccc(NC(C)=O)cc3)CC2)c(OC)c1OC | 3.1 | -12.3 | 94.4 | -3.4 | 16.6 | .
Cc1cc(NC(=O)CSc2nc(N)c(NC(=O)c3ccccc3F)c(=O)[nH]2)no1 | -3.6 | 22.0* | 100.4 | 0.2 | -2.3 | 5.9
COC(=O)c1ccc2c(c1)C(C)(C)C(/C=C/c1ccc(O)cc1)=[N+]2C | -164.9 | 119.2* | 98.3 | 2.3 | 52.0* | 2.4
Cc1ccnc(NC(=O)c2ccc(S(=O)(=O)N3CCCC3)cc2)c1 | -1.3 | -2.6 | 92.0 | 3.3 | . | .
COc1cc2c(cc1OC)-c1cc(Nc3ccc(F)cc3)nc(=O)n1CC2 | 0.1 | 37.3* | 108.0 | 10.3* | 15.1 | 2.5
O=C(CCNC(=O)c1ccc(Cl)cc1)Nc1cccc(S(=O)(=O)N2CCCCC2)c1 | 1.1 | -7.4 | 98.1 | -1.4 | . | .
O=c1cc(CN2CCN(c3ccccc3F)CC2)c2cc(O)c(-c3ccccc3)cc2o1 | -16.0 | -3.9 | 96.1 | 2.2 | 29.2 | .
Cc1cc(C)c(NS(=O)(=O)c2ccc(NC(=O)c3cccs3)cc2)c(C)c1 | 13.8 | 26.4* | 116.4 | 25.4* | 27.9 | -6.7
CCOc1cccc(/C=C2/NC(=O)N(CC(=O)Nc3cccc(C)c3)C2=O)c1O | -14.1 | 23.4* | 108.2 | 3.1 | 9.3 | 1.9
COc1ccc(-n2nc(C(=O)Nc3ccc(OC)c(OC)c3)c3c4ccccc4n(C)c3c2=O)cc1 | -7.3 | 27.4* | 105.6 | -0.9 | 12.1 | 1.5
O=C1OC(c2ccc(Cl)cc2)/C(=C(/O)c2ccccc2)C1=O (configuration not stated) | -6.2 | 3.7 | 111.5 | 2.3 | -7.3 | .
O=C(Nc1cccc2ccccc12)/C(=C\c1cccc([N+](=O)[O-])c1)NC(=O)c1cccs1 | -0.2 | -1.1 | 109.0 | -4.9 | 24.2 | .
Cc1ccccc1N(CC(=O)N1CCCCCC1)S(C)(=O)=O | -8.1 | -4.8 | 94.0 | 0.0 | -0.7 | .
COc1ccccc1NC(=O)COC(=O)/C=C/c1ccc(OC)c(OC)c1 | 24.8 | 7.6 | 96.9 | -0.9 | . | .
Cc1cc(=O)oc2cc(OCC(=O)N3CCC(O)CC3)c(Cl)cc12 | 3.9 | -12.3 | 112.3 | 0.1 | 17.9 | .
O=C(Nc1ccc(NC(=O)c2ccccc2O)cc1)Nc1ccc(F)cc1F | 11.6 | 31.8* | 95.3 | 31.2* | . | 6.9
Cc1cc(NC(=O)c2cncc(Br)c2)ccc1NC(=O)c1cc2ccccc2o1 | -5.3 | 57.6* | 105.2 | 8.3 | -15.3 | -0.1
O=C(Nc1nc(-c2ccc3ccccc3c2)cs1)c1ccc(N2C(=O)CCC2=O)cc1 | 20.8 | 44.7* | 114.9 | 1.8 | 28.1 | -2.1
O=C(O)c1ccc(N=Cc2c(O)ccc3ccccc23)cc1 | -21.3 | 5.3 | 98.7 | 0.3 | 0.5 | .
CN(C)CCN(C(=O)c1ccc(S(=O)(=O)N2CCc3ccccc32)cc1)c1nc2ccc(F)cc2s1 | -0.7 | 61.8* | 109.1 | -1.3 | 11.7 | 0.5
CCC(C)Sc1ccc([C@H]2N[C@@](C)(C(=O)OC)[C@H]3C(=O)N(CC)C(=O)[C@@H]23)cc1OC (some centres not stated) | -9.2 | -0.8 | 117.4 | 0.5 | . | .
O=C(N/N=C/c1ccncc1)c1cccc(S(=O)(=O)Nc2ccc(Cl)cc2)c1 | 6.9 | 45.4* | 106.3 | -4.6 | . | -0.5
O=C(CSc1nnc2c(n1)[nH]c1ccc(S(=O)(=O)N3CCOCC3)cc12)Nc1ccccc1Cl | 2.5 | 25.8* | 107.1 | 3.5 | -1.8 | -0.8
Cc1cccc(NC(=O)CN2C(=O)N/C(=C/c3ccc(C)s3)C2=O)c1 | -7.9 | 31.0* | 102.4 | -14.6 | 23.3 | -0.4
Cc1ccc(Nc2nnc(SCc3nc4ccccc4c(=O)[nH]3)s2)cc1 | 12.5 | 43.2* | 102.7 | 4.8 | -1.4 | -1.1
SMILES | UBC13 inh | dFosB act-1 | Yeast superoxide | GRIN3A LBD mod | NALP1 yeast inh | dFosB act-2
C=CCn1c(=O)c2ccc(C(=O)NCc3ccccc3)cc2n(Cc2cccc(Cl)c2)c1=O | 1.3 | 41.6* | 104.4 | 1.6 | 30.3 | 0.0
O=C(Oc1coc(CSc2nnc(NC(=O)C3CC3)s2)cc1=O)c1ccccc1 | 21.9 | 23.2* | 110.6 | -2.9 | 9.1 | -10.9
CC(Sc1nnc2c(n1)[nH]c1ccccc12)C(=O)N(C)C1CCCCC1 (configuration not stated) | -10.0 | -19.6 | 99.3 | -1.6 | 9.7 | .
CCCCN(C(=O)c1ccc(N2CCCC2=O)cc1)c1c(N)n(Cc2ccccc2)c(=O)[nH]c1=O | -1.4 | 0.7 | 80.5 | -4.7 | . | .
Cc1cc(C)c(O)c(-c2cc(C(=O)Nc3cccnc3)[nH]n2)c1 | -8.3 | ? | 107.0 | 7.2 | 1.7 | .
O=C(Nc1ccc(Oc2ccc3c(c2)C(=O)N(c2ccc(O)cc2)C3=O)cc1)c1cccs1 | -15.2 | 61.4* | 93.0 | 16.4* | 35.4 | -3.6
CCN(C(=O)COC(=O)CSc1ccc(F)cc1)c1c(N)n(Cc2ccccc2)c(=O)[nH]c1=O | -7.5 | -0.3 | 86.5 | -2.3 | . | .
O=C(Nc1cc(S(=O)(=O)N2CCOCC2)ccc1Cl)c1ccc(=O)[nH]c1 | 6.5 | -0.8 | . | 1.7 | . | .
CCCCN(C(=O)CCN1C(=O)C2CC=CCC2C1=O)c1c(N)n(CCCC)c(=O)[nH]c1=O (configuration not stated) | . | 3.2 | . | 0.2 | . | .
CCOc1ccc(-c2[nH]ncc2-c2ccc(OC)c(OC)c2)c(O)c1 | 13.2 | -6.5 | 85.8 | -1.0 | -8.8 | .
O=C(COC(=O)Cc1c[nH]c2ccccc12)Nc1ccccc1 | -4.8 | -0.9 | 98.2 | -1.4 | 2.1 | .
Cc1c(C(=O)O)c(C(=O)O)c2n1CCS2 | -3.6 | 8.0 | 111.8 | -1.0 | 23.4 | .
CCC(CC)C(=O)Nc1cccc(S(=O)(=O)c2cccc(NC(=O)C(CC)CC)c2)c1 | -24.4 | 16.9* | 115.5 | 4.2 | 14.0 | 3.3
Cc1ccc(NC(=O)Cn2nnc(C(=O)NCCc3ccccc3)c2N)c(C)c1 | -9.5 | 28.8* | 91.7 | -0.8 | 18.0 | -10.0
O=C(NCc1ccco1)c1ccc2c(c1)OCCO2 | 1.3 | 0.6 | 111.4 | 0.7 | 23.6 | .
Cn1ccc(C(=O)OCC(=O)Nc2cccc3ccccc23)n1 | -12.0 | 0.0 | 91.2 | 0.0 | 5.3 | .
Cc1ccc(NC(=O)CNC(=O)c2sc3ccccc3c2Cl)nc1 | 5.1 | -1.3 | 89.4 | -2.0 | . | .
O=C(COC(=O)c1cccnc1Nc1cccc(C(F)(F)F)c1)NCc1ccc2c(c1)OCO2 | 4.1 | 19.1* | 105.0 | 3.6 | 20.1 | 3.1

Source: PubChem
